Screens: PubChem, National Center for Advancing Translational Sciences (NCATS)
Vaccinia mCherry: qHTS for Stage-Specific Inhibitors of Vaccinia Orthopoxvirus: mCherry Reporter Primary qHTS | Vaccinia virus mCherry reporter infection, fluorescence | Potency, µM (titrated, usually from 36.5 µM), most hits filed as inhibitors | 310,000 tested, 0.63% active; calls by dose curve; tested in A549 cells; note: nearly all actives have a fitted effect of over 35% in size
Vaccinia Venus: qHTS for Stage-Specific Inhibitors of Vaccinia Orthopoxvirus: Venus Reporter Primary qHTS | Vaccinia virus Venus reporter expression, fluorescence | Potency, µM (top dose mostly 36.5 µM), usual class: inhibitors | 330,000 tested, 0.46% active | AID 720580, 2013; calls by dose curve; tested in A549 cells; note: nearly all actives have a fitted effect of over 30% in size
HCMV antiviral: qHTS Assay for inhibitors of the human cytomegalovirus (HCMV) | HFF cells, HCMV-luciferase reporter, 72 h; active compounds read low | activity change, negative = inhibition, % at 57.5 µM | 410,000 tested, 4.5% active; in the data active = activity change below about -60%; inconclusive = no clear call, values can overlap the other calls; inactive = above about -39%
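Steps: HFFs plated, 16 h 37C; compounds added; HCMV-luciferase added to MOI 1 PFU/cell; 72 h 37C; OneGlo reagent, 5 min room temperature; luminescence read, normalized to controls.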
FMDV inh: High Throughput Screening for Foot and Mouth Disease Virus Antivirals | 410,000 tested, 1.2% active | FMDV antiviral cell-based qHTS | Potency, µM (doses to about 57.9 µM), most hits filed as inhibitors; calls by dose curve; tested in HEK293T cells; note: read-out not given here; nearly all actives have a fitted effect of over 45% in size
Sm TGR inh: qHTS Assay for the Inhibitors of Schistosoma Mansoni Peroxiredoxins; Schistosoma mansoni thioredoxin glutathione reductase (TGR), Q962Y6; purified TGR, DTNB reduction, TNB absorbance 405 nm; Potency, µM (doses to about 114 µM), hits mostly inhibitors; 360,000 tested, 3% active; note: nearly all actives have a fitted effect of over 60% in size
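First, TGR (20 nM dispensed) and NADPH were mixed with compound. Second, a 15 min room-temperature incubation followed. Third, further NADPH and then DTNB were added to start the reaction. Finally, TNB absorbance was monitored kinetically.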
HCV inh: qHTS Assay for Inhibitors of Hepatitis C Virus (HCV); AID 651820, 2012; 340,000 tested, 3.4% active; Huh7.5.1 HCVcc-Cre infection, luciferase reporter, 44 h; Potency, µM (top dose mostly 41.8 µM), usual class: inhibitors
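HCVcc-Cre virus at an moi near 0.5 was added right after compound to cells cultured 4 h from seeding (1,000 cells/well). Luciferase activity was determined 44 h later, 15 min after substrate addition at RT.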
Hits are given with their value; – = inactive; ? = inconclusive; · = no result shown; [ ] = remark or other dose. Shown are actives, neighbours in structure and some others; about 9.3% of the full set was active somewhere. Unless noted, calls come from the whole dose curve; as a rule, active = well fitted curve in the direction sought with a large enough effect; inconclusive = small, poorly fitted or top-dose-only effect, or another doubt; inactive = no such curve, though single readings can be large; an effect the other way counts as inactive or inconclusive.

SMILES | Vaccinia mCherry | Vaccinia Venus | HCMV antiviral | FMDV inh | Sm TGR inh | HCV inh
CCCCn1c(C)csc1=Nc1cccnc1 | – | – | -63.3 | – | – | –
CCCOc1ccc(C(C)=O)cc1Cc1c(O)nc(SC)[nH]c1=O | – | – | – | – | – | –
CCOc1ccc(OCCNC(=O)c2cc(C3CC3)nc3c2cnn3C(C)C)cc1 | – | – | – | ? | – | 3.2µM
COc1cc(/C=N/NC(=O)c2cccc(NC(=O)c3ccccc3C)c2)ccc1O | – | – | – | – | – | –
CCOC(=O)COc1cc(=O)n(CC)c2ccccc12 | – | – | – | – | – | ?
CC(Sc1nc2ccccc2[nH]1)C(=O)Nc1ccccc1F (stereo not given) | – | – | -73 | – | – | –
COc1cccc(NC(=O)N2CCCC2C(=O)NCc2ccccc2)c1 (stereo not given) | · | · | – | – | – | –
O=c1[nH]c(C2CCCN(S(=O)(=O)c3ccccc3)C2)nc2c1nnn2Cc1ccccc1 (stereo not given) | · | · | – | ? | 89µM | –
COc1ccccc1NS(=O)(=O)c1cc(NC(=O)CN2C(=O)NC3(CCCCC3)C2=O)ccc1C | · | · | – | – | · | 13µM
O=C(c1ccco1)N1CCN(c2ncnc3c2[nH]c2ccc(Cl)cc23)CC1 | · | · | · | · | 50µM | –[0.335 µM]
CCNc1nc(NCC)nc(N(C#N)CCOc2ccccc2)n1 | · | · | – | – | · | –
CCN(CCNC(=O)CS(=O)(=O)Cc1nc(-c2cccc(OC)c2)oc1C)c1ccccc1 | · | · | – | – | – | 22.4µM
CCOC(=O)N1CCN(C(=O)CCCn2c(=O)[nH]c3ccccc3c2=O)CC1 | · | · | – | – | – | –
Cc1cc2ccccn2c1C(=O)c1ccc(S(=O)(=O)N(C)C)cc1 | – | – | -66 | ? | – | ?
O=C(c1cccc(Cl)c1)N1CCN(Cc2ccc3c(c2)OCO3)CC1 | · | · | – | – | – | –
CN(C(=O)c1cc(-c2cccs2)nn1-c1ccccc1)C1CCS(=O)(=O)C1 (stereo not given) | – | – | – | – | · | ·
CC(=O)Nc1ccc2nc(CN3CCN(CC=C(C)C)C(CCO)C3)ccc2c1 (stereo not given) | – | – | – | – | 20µM | –
S=C1Cc2ccccc2N1 | · | · | -82.8 | 31.6µM | – | ?
CC(C)C(C(=O)NCC1CCCO1)N(Cc1ccco1)C(=O)CNS(=O)(=O)c1ccc(F)cc1 (stereo not given) | · | – | – | – | – | ?
Cc1cc(C)c(NC(=O)C2CC(=O)N(C3CCCC3)C2)c(C)c1 (stereo not given) | · | · | -72.4 | – | · | –
CCOC(=O)N1CCN(C2CCCN(C(=O)c3ccccc3C(F)(F)F)C2)CC1 (stereo not given) | – | – | – | – | ? | –
Cc1ccc(C(=O)c2cc([N+](=O)[O-])ccc2N2CCOCC2)cc1 | ? | – | – | – | – | ?
O=C(Nc1ccc(Br)cc1)c1ccco1 | – | – | ? | – | – | –
CCOc1ccc(C=C2C(=O)NC(=S)NC2=O)cc1OCC | – | – | – | ? | · | –
Cc1ccccc1NC(=O)N1CCCC(c2nc(-c3ccc(F)cc3)no2)C1 (stereo not given) | · | · | – | – | – | ?
SMILES | Vaccinia mCherry | Vaccinia Venus | HCMV antiviral | FMDV inh | Sm TGR inh | HCV inh
C=CCn1c(SC(C)C(=O)NCC2CCCO2)nnc1-c1ccc(OC)cc1 (stereo not given) | · | · | ? | – | · | –
Nc1nc2ccccc2n1/N=C/c1ccc([N+](=O)[O-])s1 | ? | ? | ? | – | – | 3.55µM
CCCCN(C(=O)c1cccc2c(=O)c(C)c(-c3ccccc3)oc12)c1ccccc1 | · | · | -62.8 | ? | – | ?
CNc1cncc(-c2ccc(S(C)(=O)=O)cc2)n1 | ? | – | – | – | · | ·
Cn1nc(C(=O)NCc2ccc(F)cc2)c2c1-c1ccccc1S(=O)(=O)C2 | · | · | – | – | – | 14.1µM
COc1ccc(CNC(=O)CN(C(=O)CCC(=O)Nc2ccccn2)c2cc(C)ccc2C)cc1 | – | – | – | – | – | –
S=C(Nc1ccc(Cl)cc1)NC1CCN(Cc2ccccc2)CC1 | ? | ? | – | ? | – | 11µM
COc1ccc(Cl)cc1Nc1cc(C)nc2ccccc12 | · | · | -86.8 | ? | · | 11.2µM
COc1cc(C(=O)Nc2ccc(S(=O)(=O)N3CCOCC3)cc2)c([N+](=O)[O-])cc1OC | – | – | – | – | – | ?
COc1cccc(N2CC34C=CC(O3)C(C(=O)O)C4C2=O)c1 (stereo not given) | – | – | – | – | – | –
Cc1cc(O)c(C(c2ccccc2)N2CCCCC2)c(=O)n1Cc1ccco1 (stereo not given) | – | – | – | – | 10µM | ·
Cc1cc(C)c2c(c1)C1C=CCC1C(c1ccc(S(=O)(=O)N3CCOCC3)cc1)N2 (stereo not given) | – | – | – | · | 1.58µM | –
CCN(c1ccccc1)S(=O)(=O)c1cc(C(=O)Nc2ccc(F)c(F)c2)ccc1F | ? | ? | -90.9 | 11.2µM | – | 4.47µM
OCCCNc1ncnc2scc(-c3ccc(Cl)cc3)c12 | ? | – | -80 | ? | – | –
O=C(O)C1CC=CCC1C(=O)NCCCN1CCCC1=O (stereo not given) | · | · | – | – | – | –
O=C(c1ccccn1)N1CCN(c2cccc(C(F)(F)F)c2)CC1 | · | · | – | – | – | –
N#Cc1ccc(N2C(=O)[C@@H]3C(C(=O)c4ccc5ccccc5n4)=NN[C@@H]3C2=O)cc1 | – | – | – | – | 50µM | ?
Cc1ccc(S(=O)(=O)N(C)c2ccc(C(=O)Nc3cccnc3)cc2)cc1 | – | – | – | ? | – | –
CSCC[C@H](NC(=O)Nc1ccc(S(N)(=O)=O)cc1)C(=O)O | – | – | – | – | – | –
COc1cc(C=C2C(=O)NC(=O)NC2=O)ccc1OS(=O)(=O)c1ccccc1[N+](=O)[O-] | – | – | – | – | 2.82µM | –
CC(=O)N1CCC(=NNS(=O)(=O)c2ccc(C)c([N+](=O)[O-])c2)CC1 | · | · | – | – | – | –
Cc1oc(C)c2c(=O)cc(-c3ccc4c(c3)OCO4)cc(OC(=O)c3ccccc3Br)c12 | – | – | – | – | 44.7µM | ·
Cc1ccc(COC(=O)c2cc([N+](=O)[O-])ccc2N2CCOCC2)cc1 | · | · | -63 | · | – | ·
C/C(=N\NC(=O)c1ccccc1F)c1ccc2c(c1)Nc1ccccc1S2 | ? | ? | -69.2 | ? | – | ?
O=C(Nc1cccc(F)c1)c1cc(S(=O)(=O)NCCC2=CCCCC2)ccc1F | – | ? | -72.5 | – | – | ?
O=c1[nH]nc(-c2ccc([N+](=O)[O-])o2)c(=O)[nH]1 | – | – | -93.2 | – | · | –
c1ccc2c(c1)OC(CCCN1CCCCC1)c1ccccc1S2 (stereo not given) | – | – | – | – | – | 25.1µM
COC(=O)c1sc(N2C(=O)C(O)=C(C(=O)c3ccc(C)o3)C2c2ccc([N+](=O)[O-])cc2)nc1C (stereo not given) | · | · | – | – | – | –
